# Compound activity: PubChem, Broad Institute
# Rows were chosen to be rich in hits. Some 2.9% of all compounds tested hit in one or more screens of this group.
# TRPM1 prom inh – MITF TRPM1 promoter inhibition in SK-MEL-5 cells. SK-MEL-5 TRPM1 promoter luciferase, 24 h. inhibition, % at 12.5 µM. actives 0.83% (n = 330,000). AID 488899;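 active = mean inhibition across replicates of 60% or more, whatever share of single replicates reaches that level; inconclusive = some that reach 60%, reason not given; inactive = mean inhibition across replicates below 60%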
# Wnt bcat act – Wnt/beta-catenin pathway activation; Wnt/beta-catenin reporter cell assay, activator, plate reader; activation, % at 9.35 µM; actives 1.2% (n = 300,000); AID 743398; in the data active = activation above about 30%, passing the limit was not always enough; inconclusive = no clear call, values can overlap the other calls;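 note: 0% = neutral control wells and 100% = positive control wells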
# PfHsp90 set2 – growth inhibition of yeast expressing Plasmodium Hsp90 | S. cerevisiae expressing PfHsp90, BacTiter-Glo ATP, 48 h; yeast lacking PDR1 and PDR3 efflux regulators | actives 0.32% (n = 310,000) | inhibition, % at 9.4 µM;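 active = every replicate shows inhibition above about 80%, whatever the replicate mean, limit read from the data; inconclusive = mean inhibition reaches the set limit but some replicate falls short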;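 note: 0% = DMSO neutral controls and 100% = 20 µM radicicol positive controls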
# MITF act – MITF TRPM1 promoter activation in melanoma cells. actives 0.75% (n = 300,000). SK-MEL-5 TRPM1-promoter luciferase, 24 h; % of positive control, neutral wells = 0. AID 588334. activation, % at 12.5 µM;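 active = mean activation of at least 80% with every replicate also reaching 80%; inconclusive = mean reaches 80% but some replicate falls short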;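 note: 0% = neutral control wells and 100% = parthenolide positive control wells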
# NSD2 HMT inh – NSD2 (human) methyltransferase inhibition; O96028; NSD2 peptide methylation, AlphaScreen, 120 min; inhibition, % at 12.5 µM; actives 0.54% (n = 310,000); AID 743445; in the data active = inhibition above about 50%
# Target sequence (O96028 whole entry, looked up): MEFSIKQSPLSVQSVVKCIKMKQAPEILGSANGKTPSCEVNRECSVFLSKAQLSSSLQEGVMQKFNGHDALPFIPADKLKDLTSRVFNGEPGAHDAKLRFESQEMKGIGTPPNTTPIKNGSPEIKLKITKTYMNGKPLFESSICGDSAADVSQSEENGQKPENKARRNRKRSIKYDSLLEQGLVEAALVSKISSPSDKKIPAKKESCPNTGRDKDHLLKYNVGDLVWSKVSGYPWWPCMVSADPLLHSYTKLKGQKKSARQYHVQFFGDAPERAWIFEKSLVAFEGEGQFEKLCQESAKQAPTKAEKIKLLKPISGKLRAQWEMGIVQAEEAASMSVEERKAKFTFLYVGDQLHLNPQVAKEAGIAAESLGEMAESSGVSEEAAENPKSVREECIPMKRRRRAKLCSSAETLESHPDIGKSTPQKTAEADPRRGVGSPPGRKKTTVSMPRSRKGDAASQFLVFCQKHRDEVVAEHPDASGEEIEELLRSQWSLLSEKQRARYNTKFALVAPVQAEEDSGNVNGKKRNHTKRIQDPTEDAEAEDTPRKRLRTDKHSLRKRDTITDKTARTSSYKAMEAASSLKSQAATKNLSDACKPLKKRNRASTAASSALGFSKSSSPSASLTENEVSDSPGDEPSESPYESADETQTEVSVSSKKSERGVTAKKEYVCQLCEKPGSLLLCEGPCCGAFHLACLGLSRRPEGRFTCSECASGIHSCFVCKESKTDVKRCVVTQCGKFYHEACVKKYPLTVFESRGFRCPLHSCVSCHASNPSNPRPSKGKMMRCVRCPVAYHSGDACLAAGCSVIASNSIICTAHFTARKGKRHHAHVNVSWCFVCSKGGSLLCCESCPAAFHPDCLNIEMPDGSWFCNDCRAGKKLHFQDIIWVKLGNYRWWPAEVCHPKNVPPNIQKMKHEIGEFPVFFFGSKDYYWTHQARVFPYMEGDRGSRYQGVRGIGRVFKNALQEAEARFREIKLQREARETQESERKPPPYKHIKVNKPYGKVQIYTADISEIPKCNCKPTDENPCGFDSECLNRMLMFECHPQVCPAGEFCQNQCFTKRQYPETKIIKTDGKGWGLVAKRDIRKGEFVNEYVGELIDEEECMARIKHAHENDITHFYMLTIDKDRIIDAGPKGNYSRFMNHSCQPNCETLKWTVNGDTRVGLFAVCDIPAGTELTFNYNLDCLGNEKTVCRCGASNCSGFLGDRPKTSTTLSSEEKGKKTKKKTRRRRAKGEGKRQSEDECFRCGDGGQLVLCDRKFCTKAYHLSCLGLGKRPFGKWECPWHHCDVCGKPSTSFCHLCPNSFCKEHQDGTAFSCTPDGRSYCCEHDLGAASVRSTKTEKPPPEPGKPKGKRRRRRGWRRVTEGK
# Glyco luc inh – N-linked glycosylation inhibition. D54 ERlucT glycosylation luciferase reporter, 24 h; percent of 100 nM tunicamycin response. reporter increase, % at 12.5 µM. AID 588692. actives 0.23% (n = 360,000);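 active = mean luciferase reporter signal, scaled so untreated is 0 and the glycosylation-blocking control 100, at or above a set limit in every replicate; inconclusive = mean reaches the limit but not every replicate does; inactive = mean below the limit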;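 note: luciferase carries N-glycosylation sites so blocking glycosylation raises the light; 0% = median of neutral control wells and 100% = median of 100 nM tunicamycin wells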
# Numbers without * were called inactive; ? = inconclusive; . = no result shown; + = active, no number.
SMILES,TRPM1 prom inh,Wnt bcat act,PfHsp90 set2,MITF act,NSD2 HMT inh,Glyco luc inh
CC(C)c1ccc(NC(=O)c2ccc(Br)o2)cc1,-90.8,.,-6.0,89.4*,4.3,-14.0
CC(C)(C)c1ccc(-c2noc(CCC(N)=O)n2)cc1,70.9*,.,-23.8,.,-1.3,-8.2
C=CCOc1cccc(/C=C/c2nc3ccccc3c(=O)[nH]2)c1,-71.2,11.8,8.5,81.8*,-2.1,3.8
O=C(Cc1ccc(NS(=O)(=O)c2ccc(F)cc2)cc1)NCc1ccccc1,-1.2,0.1,-1.1,5.0,.,-4.6
O=C(Nc1ccc(C(=O)N2CCCCC2)cc1)Nc1cccc(Cl)c1,-103.8,16.7,-6.3,106.2*,-1.0,-3.7
CCCCNC(=O)c1cc(-c2ccc3c(c2)OCO3)on1,-69.9,10.2,-8.4,74.3,-6.1,-0.6
O=C(CSc1nnc(-c2cccnc2)n1C1CCCCC1)NC1CCCCCC1,.,.,.,.,-1.5,.
Fc1ccc(/C=N/Nc2cc(N3CCOCC3)ncn2)cc1,-88.9,26.5,4.0,76.7,-5.2,4.1
O=C(Nc1ccccc1)OCCN1CCN(Cc2ccccc2)CCC1=O,-14.0,-3.3,-0.2,10.9,.,0.2
Oc1ccc(/C=N/Nc2ccc(Cl)nn2)cc1O,-45.9,7.5,14.7,47.2,6.6,-2.4
CCN(CC)S(=O)(=O)c1cccc(C(=O)OCC(=O)Nc2ccc3c(c2)c2ccccc2n3CC)c1,-3.2,-2.5,-6.5,8.0,-0.4,29.1*
CC(C)C[C@H](NC1(C(=O)NCCc2c[nH]c3ccccc23)CCN(C)CC1)C(=O)NCCCc1ccccc1,.,.,.,.,2.6,.
Fc1ccc2cc(-c3ccsc3)ncc2c1,-68.3,36.3*,-14.8,72.6,.,-0.9
Fc1ccccc1CNCc1ccc2c(c1)OCO2,-13.3,3.0,3.7,.,0.9,-2.9
CCc1ccc(NC(=O)C(C)OC(=O)CCC(=O)c2cccs2)cc1 (stereo not given),-4.5,.,1.4,5.5,-0.5,1.8
Cc1ccccc1Cn1nnc(-c2ccc(C(=O)O)cc2)n1,0.6,-0.9,-7.0,-1.6,3.3,4.7
CCOC(=O)c1cc2cc3ccccc3cc2[nH]1,-16.8,40.2*,-25.1,.,1.8,1.0
CCOc1ccc(NC(=O)C2=C(C)C(=O)OC23CCC(C)CC3)cc1 (stereo not given),.,-0.1,37.1,.,.,-0.6
CC(C)(C)c1ccc(C(=O)Nc2ccc([N+](=O)[O-])cn2)cc1,-101.3,.,-9.3,107.4*,-3.4,-6.0
Cc1nc(NC(=S)Nc2ccccc2)sc1C,-51.2,79.7*,-14.7,53.9,1.4,-4.5
O=C(c1cccs1)N1CCN(C23CC4CC(CC(C4)C2)C3)CC1,-9.5,2.7,11.6,13.1,1.5,5.3
COc1ccc2c(c1)OC[C@H]1[C@H]2N2C(=O)c3cc(Cl)ccc3NC(=O)[C@@]2(C)[C@H]1c1ccccc1,27.7,.,+,-32.3,.,20.7
CCN(Cc1ccccc1)S(=O)(=O)c1ccc(C(=O)N(CCCN(C)C)c2nc3cc(C)cc(C)c3s2)cc1,90.0*,-5.8,.,-89.4,-0.1,-5.5
CC(=O)N1CCN(C(=O)COc2ccc3oc4c(c3c2)CCCC4)CC1,17.1,2.0,.,-16.8,-0.7,-2.0
CCCCN(C)S(=O)(=O)c1ccc(C(=O)N=c2sc3cc(NC(C)=O)ccc3n2C)cc1,-1.3,38.9*,-2.7,1.8,-1.8,-0.9
SMILES,TRPM1 prom inh,Wnt bcat act,PfHsp90 set2,MITF act,NSD2 HMT inh,Glyco luc inh
Nc1cc2nn(-c3ccccc3)nc2cc1Cl,-0.7,48.7*,6.5,2.2,52.2*,-4.5
Cn1c(CCN2CCN(c3ccccn3)CC2)nc2cc(NC(=O)COc3ccccc3)ccc21,12.6,-2.3,-28.3,-11.8,-1.3,-5.9
CC(=O)C(Cc1ccc(Cl)nc1)Cc1ccc(Cl)nc1,7.6,-0.7,5.8,-3.6,-7.7,2.7
Cc1cc(SCC(=O)N/N=C/c2ccc(O)c(O)c2O)c(C)cc1Br,65.5*,.,.,-61.3,.,-4.9
CS/C(N)=N/C(=S)Nc1cccc(Cl)c1,-27.1,45.1*,7.1,26.8,-0.8,1.1
Cc1cc(N)n(-c2nc3ccccc3s2)n1,-33.9,23.6,-11.1,45.7,0.3,-2.5
CCOc1ccc(-c2noc(-c3csc([C@@H]4C[C@H](O)[C@@H](CO)O4)n3)n2)cc1,.,-1.5,.,.,-0.4,3.8
COc1ccc(-c2noc(C3CCCN(C(=O)Nc4ccc(Cl)cc4)C3)n2)cc1 (stereo not given),.,.,.,.,-3.2,.
O=C(Nc1ccc(F)c(Cl)c1)c1cc(C2CCCN(C(=O)C3CC3)C2)on1 (stereo not given),.,38.3*,.,.,-2.2,-3.9
Cc1nc2ccccn2c1C(=O)N/N=C/c1ccc(CNC(=O)C(=O)Nc2ccccc2)o1,-4.7,.,-9.1,5.7,0.1,17.4
COc1ccc(C(C)=NOC(=O)c2c(-c3ccccc3Cl)noc2C)cc1CN1CCOCC1,.,0.0,.,.,-1.7,-6.0
O=c1c2ccccc2c(=O)n(-c2ccccc2)n1-c1ccccc1,15.8,36.8*,-8.0,-15.1,-0.4,2.4
N#C/C(N=Nc1ccccc1O)=N\Nc1ccccc1O,69.1*,8.5,20.3,-67.6,.,-22.0
N#C/C(=C/c1ccc(N2CCOCC2)o1)c1ccc(Br)cc1,-60.8,.,9.8,63.4,5.7,?
CC(=O)NCCc1ccc(C(=O)COC(=O)c2cc(C)oc2C)cc1,-15.7,37.4*,-0.9,17.2,0.9,0.5
CC(=O)Nc1ccc(OCCC[n+]2ccccc2)cc1,-1.9,-1.4,0.2,1.4,-1.8,1.2
COc1ccccc1C(=O)NNC(=S)NC(=O)c1ccco1,-3.7,-7.4,104.1*,5.6,-0.4,-3.0
Cc1ccc(S(=O)(=O)c2nnn3c2nc(N2CCC(C(N)=O)CC2)c2ccccc23)cc1,2.3,-0.4,-14.2,2.9,1.4,2.8
Cc1ccc(-c2[nH]ncc2C(=O)c2cccc(F)c2)c(O)c1,-8.3,4.8,-0.4,10.9,2.0,-2.5
O=c1[nH]c2ccccc2c2ccccc12,5.6,-7.8,-34.2,-3.5,0.0,3.8
CCCCCc1ccc(OCCOCCn2c[n+](C)c3ccccc32)c(CCCCC)c1,76.8*,.,20.5,-75.1,8.5,3.4
CCCC(=O)Nc1ccc(-c2nc3ncccc3o2)cc1,-78.5,36.8*,-3.5,.,-4.0,-4.1
O=C(NC1CCCC1)[C@@H]1CCCN1C(=O)[C@H](Cc1cccnc1)NC(=O)N1CCOCC1,.,-2.7,.,.,.,.
Cc1cc(Cl)c2oc(C(=O)NCCN3CCCCC3CO)c(C)c2c1 (stereo not given),-33.0,3.4,-5.0,31.9,2.0,0.2
